Rows were chosen to be rich in hits. Some 13% of all compounds tested hit in one or more screens of this group.
WT yeast gro inh: growth inhibition of WT yeast, mitochondrial fusion screen; mitochondrial fusion phenotypic screen, WT strain; inhibition, % at 10 µM; 190,000 compounds, 2.1% hits; AID 1362; in the data active means inhibition above about 58%; tested in S. cerevisiae
L major viab: reduces viability of Leishmania major promastigotes; 200,000 compounds, 9% hits; inhibition, % at 10 µM; resazurin fluorescence viability; in the data active means inhibition above about 50%;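 further: promastigotes grown with compound for 44 hours at 28 °C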
RAM inhibit: yeast RAM network inhibition; S. cerevisiae dse1pr::URA3 reporter, 5-FOA growth OD615, 2 d; analog-sensitive cbk1-as2 kinase mutant strain; inhibition, % at 50 µM; 190,000 compounds, 1.8% hits; AID 868;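 active means inhibition above a set limit, 3 SD over mean compound inhibition, cut at about 8.4% in these data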;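 further: inhibition rescues growth on 5-FOA so higher OD means more RAM inhibition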
CHOP inhibitor: blocks CHOP induction under ER stress; CHO-K1 CHOP-promoter luciferase, tunicamycin-induced, 15-18 h; inhibition, % at 10 µM; 220,000 compounds, 3.8% hits;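 active means compounds that reduced the stress-induced luciferase reporter signal by more than about 70% of percent inhibition, limit read from the data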
A number is an active result; . = inactive; / = not tested or not shown.

SMILES	WT yeast gro inh	L major viab	RAM inhibit	CHOP inhibitor
COc1ccc(CCNC(=O)CCSc2nc(-c3ccco3)cc(C(F)(F)F)n2)cc1OC	.	.	.	.
COc1ccc(N(C(=O)/C=C/c2ccc(OC)c(OC)c2)C2=CC3CCC(C2)N3C)cc1 (stereo unspecified)	.	100	.	.
O=c1c2cc(F)ccc2[nH]c(=S)n1CCCN1CCOCC1	.	.	.	.
C=C1c2cc3c(cc2NC(=S)N1Cc1ccccc1)OCO3	/	/	/	.
O=C(NC(=S)NCCN1CCOCC1)c1ccc(Cl)cc1Cl	.	95	.	.
CCOc1cc(-c2nc(-c3ccc(OC)cc3)no2)cc(OCC)c1OCC	.	.	9.6	.
CCOC(=O)c1cnc(-n2nc(C)cc2C)nc1NCc1ccccc1	65	90	.	.
CCC(C)NC(=O)CN1C(=O)NC2(CCc3ccccc3C2)C1=O (stereo unspecified)	.	.	.	.
COc1ccc(CCNC(=O)CC(NC(=O)c2ccccc2Cl)c2ccccc2)cc1 (stereo unspecified)	.	75	.	.
Cc1[nH]nc2c1C(c1ccco1)C(C#N)=C(N)O2 (stereo unspecified)	.	.	.	.
CCn1c(C)nc2cc(C(=O)N/N=C/c3ccc(N4CCOCC4)cc3)ccc21	.	.	.	.
Cc1sc2nc(C3CCCCC3)nc(SCC(=O)N3CC(=O)Nc4ccccc43)c2c1C	.	.	8.5	.
CCCCCCNCc1cccc(Br)c1	.	54	.	.
Cc1ccc(NC(=S)N2CCC(c3ccc(C)cc3)C2)cc1 (stereo unspecified)	75.0	.	.	.
CCOC(=O)c1cc(-c2ccc(Cl)cc2)nc2c1c(=O)[nH]c(=O)n2CCOC	.	.	.	77.7
O=C(Cc1ccccc1)N1CCCC(c2nc(-c3ccc(S(=O)(=O)N4CCCC4)cc3)no2)C1 (stereo unspecified)	.	99	.	.
Cc1nnc(SCC(=O)Nc2ccccc2NC(=O)CSc2nnc(C)s2)s1	.	.	.	.
O=C(COC(=O)CNC(=O)c1ccc(Cl)cc1)Nc1ccc(Cl)cc1C(F)(F)F	.	.	.	.
Cn1c(=O)c2c(nc(NCC3CCCO3)n2Cc2cccc(Br)c2)n(C)c1=O (stereo unspecified)	.	.	.	.
O=C(Nc1ccccc1Cl)N(Cc1nc2ccccc2c(=O)[nH]1)Cc1cccs1	.	.	.	.
CCc1cccc2c(C(=O)CSc3nncn3-c3ccc(OC)cc3)c[nH]c12	.	53.1	.	.
COc1cc(-c2nc(-c3cccc(C)c3)no2)cc(OC)c1OC	66	.	.	.
NS(=O)(=O)c1cccc(NC(=O)COC(=O)CN2C(=O)C3CC=CCC3C2=O)c1 (stereo unspecified)	.	.	.	.
COc1ccc(CNC(=O)C(c2ccc(C)cc2)N(Cc2cccs2)C(=O)c2ccc3c(c2)OCCO3)cc1 (stereo unspecified)	.	99	8.7	.
CCn1c(N2CCN(S(=O)(=O)CC)CC2)nc2ccccc21	.	.	.	.
SMILES	WT yeast gro inh	L major viab	RAM inhibit	CHOP inhibitor
Cc1nnsc1C(=O)N1CCC(CO)(Cc2ccccc2Cl)CC1	/	/	/	.
Cc1ccc(C2CCN(C(=O)Nc3ccccc3)C2)cc1 (stereo unspecified)	.	.	.	/
CC(=O)OCC1(C)CN(c2ccccc2)N(C(=O)c2ccc(F)cc2)C1=O (stereo unspecified)	.	.	.	.
CCNC(=S)N(Cc1cc2c(C)ccc(C)c2[nH]c1=O)C1CCCC1	.	66.6	.	.
CC1=[N+](C)c2ccc3ccccc3c2C1(C)C	79	93	.	.
CSCCC(NC(=O)c1cccc(S(=O)(=O)N2CCOCC2)c1)C(=O)Nc1cccc(C)c1 (stereo unspecified)	.	70	.	.
CCOC(=O)C1CCCN(c2c(NCCc3ccc(Cl)cc3)c(=O)c2=O)C1 (stereo unspecified)	/	/	/	.
CNc1ccc(C(=O)c2ccccc2C(=O)O)cc1[N+](=O)[O-]	.	.	.	.
C=CCN1C(=O)/C(=C/c2ccc(N(C)C)cc2)S/C1=N\c1nnc(CC)s1	.	.	.	104
O=C1c2ccccc2C(O)N1Cc1cccs1 (stereo unspecified)	.	.	.	.
Cc1ccc(Nc2c(-c3ccccc3O)nc3cnccn23)cc1	.	78.7	.	.
CCC(c1nnnn1Cc1ccc(F)cc1)N1CCN(C2CCCCC2)CC1 (stereo unspecified)	.	.	.	.
COc1ccc(N2CCN(CC(O)COc3ccc4c(c3)CCC4)CC2)cc1 (stereo unspecified)	.	92	.	.
Cn1c(=O)oc2cc(S(=O)(=O)N3CCC(C(=O)NCc4cccs4)CC3)ccc21	.	.	.	75
